A selection: hits, their analogues and other compounds. The true share with any hit is near 27%.
CYP2C19 activ = human CYP2C19 activators, primary screen, biochemical, luminescence. Cytochrome P450 2C19 (Homo sapiens), P33261. recombinant CYP2C19, luciferin-H EGE luminescence; stronger effect = higher value; 0 = fully inhibited enzyme, 1 = untreated enzyme. activation factor at 5 µM. 96,000 tested, under 10 active;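 active means activation factor of at least 2 at 5 µM in the primary screen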;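 further: 0 = wells with 2.5 mM tranylcypromine and 1 = vehicle-only wells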
Target sequence (P33261 whole entry, looked up): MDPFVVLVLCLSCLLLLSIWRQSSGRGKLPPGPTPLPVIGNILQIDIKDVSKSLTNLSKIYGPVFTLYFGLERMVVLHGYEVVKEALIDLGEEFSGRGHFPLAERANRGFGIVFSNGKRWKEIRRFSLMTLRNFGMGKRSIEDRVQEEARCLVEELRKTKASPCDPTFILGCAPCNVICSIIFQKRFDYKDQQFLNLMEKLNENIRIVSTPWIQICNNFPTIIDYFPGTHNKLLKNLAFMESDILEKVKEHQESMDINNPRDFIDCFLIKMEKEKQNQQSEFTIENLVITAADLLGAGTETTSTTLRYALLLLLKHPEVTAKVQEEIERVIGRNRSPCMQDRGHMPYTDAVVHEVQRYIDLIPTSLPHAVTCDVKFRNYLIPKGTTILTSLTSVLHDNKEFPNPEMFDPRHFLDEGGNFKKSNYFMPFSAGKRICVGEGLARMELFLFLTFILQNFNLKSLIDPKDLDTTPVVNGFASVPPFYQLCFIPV
CYP2C9 inhib = blockers of cytochrome P450 2C9 activity – biochemical, luminescence, ADME assay, primary screen; 20% of 96,000 active; inhibition, % at 5 µM; CYP2C9 Supersomes, luciferin-H conversion; P11712; AID 777, 2007;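 active means blocking of liver enzyme CYP2C9 beyond about 50% at 5 µM, limit read from the data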
CYP2C9 activ = human CYP2C9 activators, primary screen, biochemical, luminescence; Cytochrome P450 2C9 (Homo sapiens), P11712; recombinant CYP2C9, luciferin-H conversion; stronger effect = higher value; factor 1 = untreated enzyme, 0 = blocked; activation factor at 5 µM; 1.4% of 96,000 active; AID 1024, 2008;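 active means activation factor of 2 or more for CYP2C9 at a 5 µM dose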;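 further: 0 = sulfaphenazole-blocked wells and 1 = vehicle-only wells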
Cav3 T inh = Cav3.2 calcium influx blockers – cell-based, Fluo-4 calcium fluorescence, FDSS, MLSMR library, primary screen; 4% of 100,000 active; AID 449739, 2010; Voltage-dependent T-type calcium channel subunit alpha-1H (Homo sapiens), O95180; Cav3.2-expressing cells; stronger effect = lower value; B-score at 10 µM;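 active means single-dose well whose peak fluorescence ratio is a statistical outlier from its plate by either plate-standardised score or position-corrected B-score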
CYP2C19 inh = blockers of cytochrome P450 2C19 activity – biochemical, luminescence, ADME assay, primary screen; P33261; CYP2C19 Supersomes, luciferin-H EGE luminescence, 30 min; inhibition, % at 5 µM; 21% of 96,000 active; AID 778, 2007;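 active means CYP2C19 inhibition above a set limit at 5 µM in the primary screen, cut at about 50% in these data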;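 further: plate controls were negative control wells for no effect and 2.5 mM tranylcypromine positive control for full effect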
* hit, by the source's call; · = not tested or not shown.

SMILES	CYP2C19 activ	CYP2C9 inhib	CYP2C9 activ	Cav3 T inh	CYP2C19 inh
COc1ccccc1C(c1nnnn1C(C)(C)C)N1CCN(C(=O)c2ccco2)CC1 (stereo unspecified)	0.6	37	0.6	0.28	37
Cc1ccccc1Nc1nc(N)nc(CSc2nnc3sc4ccccc4n23)n1	1.1	-136	2.4*	0.3	-12
O=S(=O)(c1ccc(Br)s1)n1cccn1	0.9	-52	1.5	0.74	7
O=S(=O)(c1ccccc1)c1cnc(-c2cccnc2)nc1-c1ccc(Cl)cc1Cl	0.6	45	0.6	·	37
CCc1ccccc1NC(=O)CN(C)Cc1nc(N)nc(Nc2ccccc2C)n1	0.3	30	0.7	·	68*
Cc1cc(NC(=O)C(C)(C)C)no1	1	-3	1	-0.18	-3
O=C(Nc1c(F)cccc1F)c1cnc(N2CCN(c3ccccn3)CC2)c2ccccc12	0.6	65*	0.4	-2.4	36
O=C(OC(C(=O)NCC1CCCO1)c1ccccc1F)c1ccco1 (stereo unspecified)	0.9	6	0.9	0.06	7
CCN1CC=C2C(C1)C(c1ccc(Cl)s1)C(C#N)=C(N)C2(C#N)C#N (stereo unspecified)	0.3	93*	0.1	·	70*
COCCNC(=O)c1onc(CSc2ccc(F)c(F)c2)c1C(=O)O	0.8	20	0.8	-0.43	20
CC(=O)CCc1ccc2oc(C(=O)O)c(C)c2c1	1	4	1	0.36	1
COCCN(CCOC)c1ncc(Cl)c(C(=O)c2c(C)cc3ccccn23)n1	0.1	-59	1.6	-1.4	90*
COCCNC(=O)CC(c1ccccc1)c1ccccc1	0.5	36	0.6	0.89	52*
COc1ccc(Cl)cc1NC(=O)CCn1cnc2ccccc2c1=O	0.3	-130	2.3*	0.015	66*
NC(=O)NC(=O)COC(=O)c1ccccc1Oc1ccccc1	0.9	0	1	0.66	15
Cc1cc(NC(=O)CSc2nnc(-c3ccco3)n2CC2CCCO2)no1 (stereo unspecified)	1.1	-13	1.1	1.7	-10
Cc1ccc(NC(=O)CSC2=C(C#N)C(c3ccco3)C3=C(CC(C)(C)CC3=O)N2)cc1 (stereo unspecified)	0.1	96*	0	-2.8	93*
COc1ccc(OC)c(S(=O)(=O)N2CCC(C(=O)Nc3cccc(C(F)(F)F)c3)CC2)c1	0.5	-21	1.2	-9.3*	48
CCOc1ccc(OCC)c(-c2c(=O)n(OCc3ccccc3Br)c3ccccc3[n+]2[O-])c1	0.3	38	0.6	-3.5	74*
Cc1cc(C)n(-c2nc3ccccc3nc2N2CCN(S(=O)(=O)c3ccc(F)c(C)c3)CC2)n1	0.9	50*	0.5	0.022	7
O=C(NCc1nc2ccccc2[nH]1)C1=C[C@H](c2ccc3c(c2)OCO3)C[C@H](OCc2ccc(CO)cc2)O1	·	·	·	-1.4	·
CN=C(Nc1ccc(C(=O)OC)cc1)SC1CC(=O)N(c2ccccc2F)C1=O (stereo unspecified)	0.8	49	0.5	-0.034	16
COc1ccc(Cl)cc1S(=O)(=O)N1CCN(C(=O)c2ccco2)CC1	0.1	-12	1.1	·	94*
Cn1c(Cc2cccc3ccccc23)nnc1SCC(=O)N1CCN(c2ccccc2)CC1	0.9	-68	1.7	-0.52	12
CCOc1cc(N2CCOCC2)c(OCC)cc1NC(=O)c1nc2nc(C)cc(C)n2n1	0.9	36	0.6	·	11
SMILES	CYP2C19 activ	CYP2C9 inhib	CYP2C9 activ	Cav3 T inh	CYP2C19 inh
O=C(NCC(c1cccnc1)N1CCN(c2ccccc2F)CC1)c1cccc(Cl)c1 (stereo unspecified)	0.1	95*	0.1	-3.3	91*
CCN(CC)S(=O)(=O)c1cccc(-c2nnc(SCc3ncc(-c4ccccc4)o3)n2C)c1	0.6	51*	0.5	-2.1	38
O=C(CCn1cccc1)NCc1ccc2c(c1)OCO2	0.7	0	1	0.67	26
COc1ccc(CCN2C(=O)C3C4CC(C5C(C(=O)O)=NOC45)C3C2=O)cc1OC (stereo unspecified)	0.9	-9	1.1	-0.033	8
CSCCC1NC(=O)N(CC(=O)Nc2cccc3ccccc23)C1=O (stereo unspecified)	0.9	-32	1.3	0.37	10
COC(=O)c1nnn(CC(=O)Nc2cccc(OC)c2)c1C(=O)OC	0.6	63*	0.4	0.23	37
Cc1ccc(C(=O)N/N=C2\SCC(=O)N2c2cc(C)ccc2C)cc1	·	·	·	-1.4	·
Cc1cccc2c1N(CCCOc1ccc(C(C)(C)C)cc1)C(=O)C2=O	0.8	9	0.9	-0.049	24
COc1cccc(-c2nc(CS(=O)(=O)CC(=O)N3CCN(c4ccccn4)CC3)c(C)o2)c1	0.8	51*	0.5	-1.1	21
COCCNC(=O)[C@H]1C[C@@H]1[C@H](NP(=O)(c1ccccc1)c1ccccc1)c1ccccc1	·	·	·	0.4	·

Screening results as filed in PubChem BioAssay.
